# About 79,000 compounds went through this panel and 15% of them were active in at least one assay; those are over-represented in the sample as a whole. A number with no mark means an inactive call. Activity calls are given as the source filed them. Rule as the data show it: active = growth inhibition above about 70%; inactive = the rest.
# Assays:
# [1] = NCI Yeast Anticancer Drug Screen. Data for the sgs1 strain (AID 173);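 also: 0% = growth of vehicle-only control cultures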; conditions: S. cerevisiae sgs1 mutant, stronger effect = higher value
# In short: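 Treat defined-mutant yeast with compound; measure growth; calculate inhibition relative to vehicle-treated cells.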
# [2] = NCI Yeast Anticancer Drug Screen. Data for the mlh1 rad18 strain (AID 175); conditions: S. cerevisiae mlh1 rad18 strain growth inhibition, stronger effect = higher value
# In short: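 Test agents were incubated with a yeast strain of defined genotype (DNA damage repair defect). Inhibition of growth was derived by comparison with vehicle-exposed cultures.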
# [3] = NCI Yeast Anticancer Drug Screen. Data for the rad52 strain (AID 147);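 also: 0% = growth of vehicle-treated control cultures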; conditions: S. cerevisiae rad52 mutant growth inhibition, stronger effect = higher value
# In short: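 Screen used a yeast mutant impaired in DNA repair. After compound exposure, growth was measured. Values reflect inhibition compared with vehicle-treated cells.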
# [4] = NCI Yeast Anticancer Drug Screen. Data for the wt1 strain (AID 149);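 also: 0% = growth of vehicle-treated wt1 cultures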; conditions: S. cerevisiae wt1 strain (SPY 50644) growth inhibition, stronger effect = higher value
# In short: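 Yeast wt1 strain exposed to compounds; growth inhibition measured relative to vehicle-treated controls.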
# [5] = NCI Yeast Anticancer Drug Screen. Data for the mgt1 strain (AID 153); conditions: S. cerevisiae mgt1 mutant growth inhibition, stronger effect = higher value
# In short: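 Genetically defined yeast (mgt1) treated with compound; inhibition of growth expressed against vehicle-treated controls.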
# [6] = NCI Yeast Anticancer Drug Screen. Data for the rad50 strain (AID 155);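 also: 0% = growth of vehicle-only cultures of the same strain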; conditions: S. cerevisiae rad50 strain growth inhibition, stronger effect = higher value
# In short: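 Yeast carrying a defined DNA repair defect were exposed to test compounds, and growth was compared with vehicle-treated controls to give percent inhibition.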
# [7] = NCI Yeast Anticancer Drug Screen. Data for the mec2-1 strain (AID 157); conditions: S. cerevisiae mec2-1 strain, stronger effect = higher value
# In short: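 Readout is yeast growth inhibition, normalised to vehicle-treated controls, in the mec2-1 strain exposed to compound.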
# [8] = NCI Yeast Anticancer Drug Screen. Data for the rad14 strain (AID 159);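 also: 0% = growth of vehicle-treated control cultures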; conditions: S. cerevisiae rad14 strain growth inhibition, stronger effect = higher value
# In short: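 Yeast cells carrying a defined DNA-repair defect were exposed to compounds, and growth inhibition was calculated relative to vehicle-treated control cultures.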
# [9] = NCI Yeast Anticancer Drug Screen. Data for the sgs1 mgt1 strain (AID 161);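 also: 0% = growth of cultures given vehicle only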; conditions: S. cerevisiae sgs1 mgt1 strain, stronger effect = higher value
# In short: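 This yeast growth screen uses a strain with defined DNA-repair lesions; compound-treated growth is compared with vehicle-treated growth.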
# [10] = NCI Yeast Anticancer Drug Screen. Data for the CLN2oe strain (AID 163);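 also: 0% = growth of vehicle-only control cultures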; conditions: S. cerevisiae CLN2oe strain, stronger effect = higher value
# In short: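 Values reflect how much compound exposure reduced yeast growth, referenced to vehicle-exposed cells. Assay organism is a strain with a defined genetic change affecting cell-cycle control.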
# [11] = NCI Yeast Anticancer Drug Screen. Data for the cln2 rad14 strain (AID 165);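 also: 0% = growth equal to vehicle treated cultures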; conditions: S. cerevisiae cln2 rad14 strain, stronger effect = higher value
# In short: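 Relative to vehicle controls, growth inhibition of compound-treated cln2 rad14 yeast was recorded.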
# [12] = NCI Yeast Anticancer Drug Screen. Data for the bub3 strain (AID 167); conditions: S. cerevisiae bub3 mutant strain, stronger effect = higher value
# In short: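 Compounds were applied to a genetically altered yeast strain carrying a cell-cycle control defect. Growth inhibition was scored against vehicle-treated controls.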
# [13] = NCI Yeast Anticancer Drug Screen. Data for the wt2 strain (AID 169);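 also: 0% = growth of vehicle-treated yeast cultures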; conditions: S. cerevisiae wt2 strain growth inhibition, stronger effect = higher value
# In short: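 Values express reduction in yeast growth under compound treatment, referenced to vehicle-treated cells.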
# [14] = NCI Yeast Anticancer Drug Screen. Data for the rad18 strain (AID 177); conditions: S. cerevisiae rad18 mutant growth inhibition, stronger effect = higher value
# In short: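 A genetically defined yeast mutant impaired in DNA damage repair was treated with test compounds, then its growth was measured against cultures receiving vehicle alone.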
# [15] = NCI Yeast Anticancer Drug Screen. Data for the mlh1 strain (AID 171);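 also: 0% = growth of vehicle-treated control cultures of the same strain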; conditions: S. cerevisiae mlh1 strain growth inhibition, stronger effect = higher value
# In short: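 Steps: expose the defined-mutant yeast strain to compound; expose a parallel culture to vehicle; measure growth; express compound effect as inhibition relative to the vehicle culture.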
# [16] = at 5.0 µM (retest, dose inferred, filed as 0.5)
# [17] = at 50.0 µM (retest, dose inferred, filed as 5.0)
smiles,measurement,setting,value
CN(Cc1cnc2nc(N)nc(N)c2n1)c1ccc(C(=O)NC(CCC(=O)O)C(=O)O)c2ccccc12 (stereo not drawn),growth inhibition,[1]; at 1.2 µM,26%
same,growth inhibition,[1]; at 3.7 µM,36%
same,growth inhibition,[1]; at 11.0 µM,58%
same,growth inhibition,[1]; at 33.0 µM,82% (active)
same,growth inhibition,[1]; at 100.0 µM,85% (active)
same,growth inhibition,[2]; [16],-13%
same,growth inhibition,[2]; [17],72% (active)
CCC(C)(c1ccc(O)c(C)c1)c1ccc(O)c(C)c1,growth inhibition,[3]; at 1.2 µM,-36%
same,growth inhibition,[3]; at 3.7 µM,-19%
same,growth inhibition,[3]; at 11.0 µM,42%
same,growth inhibition,[3]; at 33.0 µM,98% (active)
same,growth inhibition,[3]; at 100.0 µM,98% (active)
same,growth inhibition,[4]; at 1.2 µM,-17%
same,growth inhibition,[4]; at 3.7 µM,-23%
same,growth inhibition,[4]; at 11.0 µM,29%
same,growth inhibition,[4]; at 33.0 µM,98% (active)
same,growth inhibition,[4]; at 100.0 µM,99% (active)
same,growth inhibition,[5]; at 1.2 µM,-49%
same,growth inhibition,[5]; at 3.7 µM,-39%
same,growth inhibition,[5]; at 11.0 µM,14%
same,growth inhibition,[5]; at 33.0 µM,97% (active)
same,growth inhibition,[5]; at 100.0 µM,99% (active)
same,growth inhibition,[6]; at 1.2 µM,-30%
same,growth inhibition,[6]; at 3.7 µM,-28%
same,growth inhibition,[6]; [16],40%
same,growth inhibition,[6]; at 11.0 µM,52%
same,growth inhibition,[6]; at 33.0 µM,97% (active)
same,growth inhibition,[6]; [17],87% (active)
same,growth inhibition,[6]; at 50.0 µM,92% (active)
same,growth inhibition,[6]; at 100.0 µM,97% (active)
same,growth inhibition,[7]; at 1.2 µM,-66%
same,growth inhibition,[7]; at 3.7 µM,-45%
same,growth inhibition,[7]; [16],42%
same,growth inhibition,[7]; at 11.0 µM,43%
same,growth inhibition,[7]; at 33.0 µM,98% (active)
same,growth inhibition,[7]; [17],90% (active)
same,growth inhibition,[7]; at 50.0 µM,93.3% (active)
same,growth inhibition,[7]; at 100.0 µM,98% (active)
same,growth inhibition,[8]; at 1.2 µM,-38%
same,growth inhibition,[8]; at 3.7 µM,-43%
same,growth inhibition,[8]; at 11.0 µM,15%
same,growth inhibition,[8]; at 33.0 µM,98% (active)
same,growth inhibition,[8]; at 100.0 µM,98% (active)
same,growth inhibition,[9]; [16],-3%
same,growth inhibition,[9]; [17],98% (active)
same,growth inhibition,[9]; at 50.0 µM,93.8% (active)
same,growth inhibition,[10]; at 1.2 µM,-36%
same,growth inhibition,[10]; at 3.7 µM,-28%
same,growth inhibition,[10]; at 11.0 µM,45%
same,growth inhibition,[10]; at 33.0 µM,97% (active)
same,growth inhibition,[10]; at 100.0 µM,98% (active)
same,growth inhibition,[11]; [16],81% (active)
same,growth inhibition,[11]; [17],100% (active)
same,growth inhibition,[11]; at 50.0 µM,92.7% (active)
same,growth inhibition,[12]; at 1.2 µM,-27%
same,growth inhibition,[12]; at 3.7 µM,-13%
same,growth inhibition,[12]; [16],13%
same,growth inhibition,[12]; at 11.0 µM,47%
same,growth inhibition,[12]; at 33.0 µM,97% (active)
same,growth inhibition,[12]; [17],99% (active)
same,growth inhibition,[12]; at 50.0 µM,92.2% (active)
same,growth inhibition,[12]; at 100.0 µM,98% (active)
same,growth inhibition,[13]; at 1.2 µM,-33%
same,growth inhibition,[13]; at 3.7 µM,-31%
same,growth inhibition,[13]; at 11.0 µM,45%
same,growth inhibition,[13]; at 33.0 µM,98% (active)
same,growth inhibition,[13]; at 100.0 µM,99% (active)
same,growth inhibition,[1]; at 1.2 µM,-32%
same,growth inhibition,[1]; at 3.7 µM,-25%
same,growth inhibition,[1]; at 11.0 µM,39%
same,growth inhibition,[1]; at 33.0 µM,97% (active)
same,growth inhibition,[1]; at 100.0 µM,98% (active)
same,growth inhibition,[2]; [16],30%
same,growth inhibition,[2]; [17],91% (active)
same,growth inhibition,[2]; at 50.0 µM,92.2% (active)
same,growth inhibition,[14]; at 1.2 µM,-55%
same,growth inhibition,[14]; at 3.7 µM,-38%
same,growth inhibition,[14]; at 11.0 µM,30%
same,growth inhibition,[14]; at 33.0 µM,97% (active)
same,growth inhibition,[14]; at 100.0 µM,98% (active)
Cc1ccc(S(=O)(=O)N(C)c2ccc(Cl)cc2C2=NCCc3ccccc32)cc1,growth inhibition,[3]; at 1.2 µM,2%
same,growth inhibition,[3]; at 3.7 µM,-8%
same,growth inhibition,[3]; at 11.0 µM,-6%
same,growth inhibition,[3]; at 33.0 µM,3%
same,growth inhibition,[3]; at 100.0 µM,95% (active)
same,growth inhibition,[4]; at 1.2 µM,-2%
same,growth inhibition,[4]; at 3.7 µM,-19%
same,growth inhibition,[4]; at 11.0 µM,-12%
same,growth inhibition,[4]; at 33.0 µM,-6%
same,growth inhibition,[4]; at 100.0 µM,95% (active)
same,growth inhibition,[6]; at 1.2 µM,0%
same,growth inhibition,[6]; at 3.7 µM,5%
same,growth inhibition,[6]; [16],47%
same,growth inhibition,[6]; at 11.0 µM,11%
same,growth inhibition,[6]; at 33.0 µM,3%
same,growth inhibition,[6]; [17],56%
same,growth inhibition,[6]; at 50.0 µM,89% (active)
same,growth inhibition,[6]; at 100.0 µM,94% (active)
same,growth inhibition,[7]; at 1.2 µM,-7%
same,growth inhibition,[7]; at 3.7 µM,-26%
same,growth inhibition,[7]; [16],39%
same,growth inhibition,[7]; at 11.0 µM,-18%
same,growth inhibition,[7]; at 33.0 µM,-3%
same,growth inhibition,[7]; [17],61%
same,growth inhibition,[7]; at 50.0 µM,91.7% (active)
same,growth inhibition,[7]; at 100.0 µM,95% (active)
same,growth inhibition,[9]; [16],7%
same,growth inhibition,[9]; [17],94% (active)
same,growth inhibition,[9]; at 50.0 µM,93.1% (active)
same,growth inhibition,[10]; at 1.2 µM,15%
same,growth inhibition,[10]; at 3.7 µM,2%
same,growth inhibition,[10]; at 11.0 µM,18%
same,growth inhibition,[10]; at 33.0 µM,9%
same,growth inhibition,[10]; at 100.0 µM,96% (active)
same,growth inhibition,[11]; [16],51%
same,growth inhibition,[11]; [17],98% (active)
same,growth inhibition,[11]; at 50.0 µM,90% (active)
same,growth inhibition,[12]; at 1.2 µM,-16%
same,growth inhibition,[12]; at 3.7 µM,-9%
same,growth inhibition,[12]; [16],52%
same,growth inhibition,[12]; at 11.0 µM,1%
same,growth inhibition,[12]; at 33.0 µM,7%
same,growth inhibition,[12]; [17],95% (active)
same,growth inhibition,[12]; at 50.0 µM,91.6% (active)
same,growth inhibition,[12]; at 100.0 µM,95% (active)
same,growth inhibition,[15]; at 1.2 µM,-21%
same,growth inhibition,[15]; at 3.7 µM,-21%
same,growth inhibition,[15]; at 11.0 µM,-17%
same,growth inhibition,[15]; at 33.0 µM,14%
same,growth inhibition,[15]; at 100.0 µM,96% (active)
same,growth inhibition,[1]; at 1.2 µM,-15%
same,growth inhibition,[1]; at 3.7 µM,-20%
same,growth inhibition,[1]; at 11.0 µM,-11%
same,growth inhibition,[1]; at 33.0 µM,6%
same,growth inhibition,[1]; at 100.0 µM,93% (active)
same,growth inhibition,[2]; [16],45%
same,growth inhibition,[2]; [17],55%
same,growth inhibition,[2]; at 50.0 µM,90.4% (active)
same,growth inhibition,[14]; at 1.2 µM,-13%
same,growth inhibition,[14]; at 3.7 µM,-12%
same,growth inhibition,[14]; at 11.0 µM,-18%
same,growth inhibition,[14]; at 33.0 µM,-11%
same,growth inhibition,[14]; at 100.0 µM,94% (active)

# Reference: PubChem BioAssay (NCI)
